# Source: article PMC7826789 (International Journal of Molecular Sciences, 2021)
# Key:
# Conditions in all cases: Compound Concentration (nM):1000
# [1] = system: T1, ERK4
# T1 construct: gene MAPK4
# [2] = system: T2, ERK5
# T2 construct: gene MAPK7
# [3] = system: T3, ERK8
# T3 construct: gene MAPK15
# [4] = system: ERN1
# [5] = system: T4, FAK
# T4 construct: gene PTK2
# [6] = system: FER
# [7] = system: FES
# [8] = system: FGFR1
# [9] = system: FGFR2
# [10] = system: FGFR3(G697C)
# 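Further: KINOMEscan scanMAX binding as percent activity remaining versus control; lower means stronger binding.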
Compound,Percent Control [1],Percent Control [2],Percent Control [3],Percent Control [4],Percent Control [5],Percent Control [6],Percent Control [7],Percent Control [8],Percent Control [9],Percent Control [10]
CN(C)c1cc2c(Nc3ccc4c(cnn4Cc4ccccc4)c3)ncnc2cn1 [GW282974X],100%,100%,87%,52%,85%,100%,81%,97%,97%,93%
COc1cccc(-n2ncc3c(N/N=C/c4ccncc4)ncnc32)c1 [GW784752X],58%,100%,17%,72%,100%,100%,100%,87%,100%,92%
NS(=O)(=O)c1ccc(N/N=C2\C(=O)Nc3ccc(Cl)cc32)cc1 [GW280670X],100%,100%,59%,100%,100%,90%,100%,100%,100%,100%
Cl.O=S1CCN(Cc2ccc(-c3ccc4ncnc(Nc5ccc(OCc6ccccc6)c(F)c5)c4c3)o2)CC1 [GW576924A],100%,100%,100%,100%,100%,100%,100%,100%,100%,100%
COc1cc2ncn(-c3cc(O[C@H](C)c4ccccc4Cl)c(C(N)=O)s3)c2cc1OC [GSK237701A],100%,100%,84%,88%,100%,100%,95%,65%,58%,63%
COc1cc(C)c(N(C)C(=O)CN(C)C)cc1Nc1nc(Nc2cccc(F)c2C(N)=O)c2cc[nH]c2n1 [GSK2219385],92%,100%,95%,100%,100%,91%,97%,100%,82%,88%
Cl.O=C(O[C@H]1CN[C@H](C#Cc2cc3ncnc(Nc4ccc5c(cnn5Cc5ccccc5)c4)c3s2)C1)N1CCOCC1 [GSK200398A],99%,89%,90%,88%,96%,94%,95%,100%,100%,86%
CN1CCN(C(=O)c2ccc(NC(=O)Nc3ccc(N(C)c4ccnc(Nc5ccc(CS(C)(=O)=O)cc5)n4)cc3)cc2)CC1.Cl [GW830263A],100%,100%,25%,25%,36%,46%,67%,100%,99%,100%
COc1cc(C=NNc2ncnc3c2cnn3-c2ccccc2)ccc1O [GW513184X],37%,100%,22%,100%,100%,100%,100%,100%,100%,100%
C[C@@H](Oc1cc(-n2cnc3ccc(OC4CCN(C)CC4)cc32)sc1C(N)=O)c1ccccc1Cl [GSK579289A],98%,96%,100%,55%,50%,100%,85%,67%,89%,61%
COC(=O)Nc1nc2ccc(Oc3ccc(NC(=O)Nc4cc(C(F)(F)F)ccc4F)cc3)cc2s1.Cl [GW693917A],95%,100%,8.5%,56%,92%,100%,88%,51%,30%,59%
Cl.c1ccc(Cc2nc3ccc(Nc4ncnc5ccccc45)cc3[nH]2)cc1 [GR269666A],100%,100%,92%,93%,100%,88%,100%,100%,100%,100%
O=C1Nc2ccc(C(=O)c3ccco3)cc2C1=Cc1cc(Cl)c(O)c(Cl)c1 [GW406108X],100%,100%,100%,66%,100%,100%,99%,100%,75%,100%
CCS(=O)(=O)c1ccc(OC)c(Nc2ncc(-c3cccc(F)c3)o2)c1 [GW621970X],100%,100%,100%,100%,100%,100%,100%,25%,22%,7.2%
COc1cccc(-c2c[nH]c3c(N/N=C/c4ccncc4)ncnc23)c1 [GW814408X],8.3%,100%,2%,100%,100%,100%,100%,100%,100%,100%
NS(=O)(=O)c1ccc(N/N=C2\C(=O)Nc3ccc(C(=O)NCc4ccncc4)cc32)cc1 [GW300657X],100%,39%,4%,57%,86%,100%,100%,91%,80%,100%
COc1ccc2cc(-c3c(-c4ccncc4)nc(-c4ccc(S(C)(=O)=O)cc4C)n3C)ccc2c1 [SB-633825],74%,89%,100%,74%,85%,77%,81%,73%,73%,86%
NS(=O)(=O)c1ccc(N/N=C2\C(=O)Nc3ccc(-c4cnco4)cc32)cc1 [GW276655],100%,98%,23%,89%,68%,91%,86%,85%,100%,78%
CC1=C(C(=O)Nc2ccc3[nH]ncc3c2)C(c2ccc3ccccc3c2)CC(=O)N1 (stereo not shown) [GSK270822A],100%,100%,100%,78%,100%,77%,84%,72%,66%,78%
NS(=O)(=O)c1ccc(N/N=C2\C(=O)Nc3ccc(C(=O)NCCc4c[nH]cn4)cc32)cc1 [GW300660X],100%,100%,18%,82%,100%,100%,100%,100%,100%,100%

Compound,Percent Control [1],Percent Control [2],Percent Control [3],Percent Control [4],Percent Control [5],Percent Control [6],Percent Control [7],Percent Control [8],Percent Control [9],Percent Control [10]
NS(=O)(=O)c1ccc(Nc2ncc(-c3ccccc3)o2)cc1 [GW572399X],100%,100%,28%,100%,100%,100%,100%,100%,100%,100%
C/C(Nc1ccc(S(N)(=O)=O)cc1)=C1/C(=O)Nc2ccccc21 [GW335962X],100%,100%,100%,88%,93%,88%,84%,86%,93%,100%
Cl.O=C(Nc1ccc(Oc2ccc3[nH]c(NC(=O)c4ccco4)nc3c2)cc1)Nc1cc(C(F)(F)F)ccc1F [GW683134A],100%,100%,34%,89%,100%,92%,100%,64%,36%,69%
Cl.O=C(Nc1ccc(Oc2ccc3[nH]c(NC(=O)c4ccccc4)nc3c2)cc1)Nc1cc(C(F)(F)F)ccc1F [GW709042A],91%,94%,64%,100%,100%,77%,94%,76%,68%,100%
CCS(=O)(=O)c1ccc(OC)c(Nc2ncc(-c3cccc(OC)c3)o2)c1 [GW580509X],100%,100%,100%,76%,100%,100%,100%,39%,58%,31%
CC1=C(C(=O)Nc2ccc3[nH]ncc3c2)C(c2ccc(Cl)c(Cl)c2)CC(=O)N1 (stereo not shown) [GSK299115A],100%,100%,90%,80%,100%,97%,96%,90%,73%,94%
O=C(Nc1n[nH]c2nc(-c3ccc(O)cc3)c(Br)cc12)C1CC1 [SB-725317],100%,2.4%,27%,93%,100%,100%,100%,100%,100%,100%
COc1ccccc1-c1cc(/C=C2\C(=O)Nc3ncc(Br)cc32)cc(Br)c1O [GW442130X],100%,100%,100%,100%,97%,100%,100%,100%,100%,100%
COc1cc2ncnc(Nc3ccc4c(cnn4Cc4ccccc4)c3)c2cc1OC.Cl [GW282449A],100%,100%,100%,96%,100%,100%,100%,100%,100%,100%
Nc1ncnc2occ(-c3ccc(NC(=O)Nc4cc(C(F)(F)F)ccc4F)cc3)c12 [GW770249X],100%,100%,2.4%,88%,9.7%,87%,100%,32%,31%,78%
COc1cc(/C=N/Nc2ncnc3[nH]ncc23)ccc1O [GW578748X],72%,100%,93%,53%,100%,100%,100%,81%,100%,88%
COc1ccc(COc2ccc(Cc3cnc(N)nc3N)cc2OC)cc1 [GW632580X],100%,100%,100%,88%,100%,81%,82%,67%,99%,89%
Cc1cc(O)cc(C)c1/C=C/c1cncc(C(N)=O)c1 [GW435821X],100%,100%,100%,82%,100%,98%,100%,92%,100%,100%
COc1ccc2[nH]c3c4[nH]c5ccc(OC)cc5c4c4c(c3c2c1)C(=O)NC4=O [GW296115X],74%,69%,58%,93%,85%,58%,86%,100%,88%,100%
CCn1c(-c2nonc2N)nc2c(C#CC(C)(C)O)nc(OCCNC)cc21.Cl [GSK949675],100%,100%,100%,100%,100%,100%,100%,100%,100%,100%
CC(C)COC(=O)c1ccc2c(c1)/C(=C/Nc1ccc(S(N)(=O)=O)cc1)C(=O)N2 [GW416981X],100%,100%,1.8%,100%,100%,100%,100%,100%,100%,100%
CCc1ccc(Oc2nccc(-c3c(-c4ccc(F)cc4)ncn3C3CCNCC3)n2)cc1 [SB-242719],100%,100%,100%,75%,100%,67%,97%,100%,100%,91%
CN(C)CCNC(=O)Nc1ccc(N(C)c2ccnc(Nc3ccc(CS(C)(=O)=O)cc3)n2)cc1.Cl [GW830900A],93%,100%,78%,72%,49%,100%,100%,100%,94%,100%
COc1ccc2c(-c3ccnc(Nc4cccc(OC(F)(F)F)c4)n3)cnn2n1 [GW810372X],100%,100%,3.6%,100%,100%,100%,100%,91%,100%,75%
COc1cc(N2CCN(C(C)C)CC2)ccc1Nc1nc(Nc2ccc(F)cc2C(=O)NC[C@@H](O)CO)c2cc[nH]c2n1 [GSK1392956A],100%,99%,100%,43%,4.5%,43%,58%,100%,97%,98%
